Screening results from PubChem.
This is a sample that favours compounds with a hit; in the whole collection about 16% have one here.
DT40 TDP1 no CPT: qHTS for Inhibitors of human tyrosyl-DNA phosphodiesterase 1 (TDP1): qHTS in cells in absence of CPT; Potency, µM (top dose mostly 46.2 µM), for the others: at the highest dose activity change, negative = growth inhibition, hits mostly inhibitors; DT40 Tdp1-/- hTDP1 cells, no CPT, ATP luminescence, 48 h; 15% of 420,000 active; AID 686978, 2013; also: potency is read from the fitted curve at half-maximal effect; % is scaled to controls: 0 for no effect and ±100 for the full control effect; nearly all actives have a fitted effect of over 55% in size
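Growth kinetics read by CellTiter-Glo luminescence after ≥48 hr at 37 °C. Cells: DT40 Tdp1-/- stably carrying human TDP1, 400 per well, compound exposure in the absence of CPT (DMSO vehicle).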
TDP1 inh: qHTS Assay for Inhibitors of Tyrosyl-DNA Phosphodiesterase (TDP1); Tyrosyl-DNA phosphodiesterase 1 (Homo sapiens), Q9NUW8; recombinant TDP1, AlphaScreen DNA substrate cleavage; Potency, µM (doses to about 130 µM), without a hit: top-dose activity change, negative = inhibition, most hits filed as inhibitors; 0.28% of 350,000 active; also: potency is read from the fitted curve at half-maximal effect; % is scaled to controls: 0 for no effect and ±100 for the full control effect; nearly all actives have a fitted effect of over 40% in size
Target sequence (Q9NUW8 whole entry, looked up): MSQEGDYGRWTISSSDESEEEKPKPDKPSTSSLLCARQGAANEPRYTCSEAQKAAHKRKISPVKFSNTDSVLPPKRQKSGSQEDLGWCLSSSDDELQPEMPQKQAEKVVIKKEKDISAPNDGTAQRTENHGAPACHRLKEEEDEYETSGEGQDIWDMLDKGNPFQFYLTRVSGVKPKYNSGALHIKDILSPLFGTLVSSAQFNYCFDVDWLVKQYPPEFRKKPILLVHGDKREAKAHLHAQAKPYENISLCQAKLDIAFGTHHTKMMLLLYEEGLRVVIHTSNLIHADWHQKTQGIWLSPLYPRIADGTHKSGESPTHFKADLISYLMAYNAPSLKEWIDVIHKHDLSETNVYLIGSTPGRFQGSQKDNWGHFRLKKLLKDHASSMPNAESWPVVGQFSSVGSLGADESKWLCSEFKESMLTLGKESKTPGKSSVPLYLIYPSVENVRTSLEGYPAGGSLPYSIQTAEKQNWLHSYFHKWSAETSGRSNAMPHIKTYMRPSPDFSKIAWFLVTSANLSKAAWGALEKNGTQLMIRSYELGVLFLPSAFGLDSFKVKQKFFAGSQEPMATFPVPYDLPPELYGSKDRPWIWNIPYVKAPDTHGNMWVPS
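Steps: enzyme plus compound, 15 min RT; add biotin/phosphotyrosine-FITC oligonucleotide (15 nM final), react 5 min; add donor/acceptor beads (10 ug/ml final), 10 min; read AlphaScreen. Tdp1 at 1 nM final.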
uPA surface inh: qHTS for Inhibitors of Cell Surface uPA Generation; 0.31% of 330,000 active; cell surface uPA generation assay, qHTS; Potency, µM (doses to about 38.3 µM), without a hit: top-dose activity change, negative = inhibition, actives largely listed as inhibitors; active = well fitted inhibition curve with a large enough effect; inconclusive = small, poorly fitted or top-dose-only effect; inactive = no such curve, though single readings can be large or run the other way; tested in mouse RAW 264.7 cells; also: potency is read from the fitted curve at half-maximal effect; % is scaled to controls: 0 for no effect and ±100 for the full control effect; nearly all actives have a fitted effect of over 55% in size
miR-21 act: qHTS Assay for Modulators of miRNAs and/orActivators of miR-21; Potency, µM (top dose mostly 38.3 µM), for the others: top-dose activity change, positive = activation, hits mostly activators; AID 2288, 2010; 340,000 tested, under 10 active; HeLa miR-21 FLuc reporter, luciferase, 48 h;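 also: % of control where 0% means no effect; miR-21 action dims this reporter so a rising signal means less miR-21 action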
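Luminescence from a firefly luciferase reporter carrying a miR-21 binding site downstream, stably expressed under a CMV promoter in HeLa cells that make miR-21 endogenously, reports miRNA modulation after 48 h compound exposure up to approximately 40uM final.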
DT40 TDP1 CPT: qHTS for Inhibitors of human tyrosyl-DNA phosphodiesterase 1 (TDP1): qHTS in cells in presence of CPT; chicken DT40 Tdp1-/-;hTDP1 cells + 20 nM CPT, ATP luminescence, 48 h; Potency, µM (series often up to 46.2 µM), without a hit: at the top dose activity change, negative = growth inhibition, actives largely listed as inhibitors; 12% of 420,000 active; AID 686979, 2013; also: potency is read from the fitted curve at half-maximal effect; % is scaled to controls: 0 for no effect and ±100 for the full control effect; nearly all actives have a fitted effect of over 55% in size
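Cell growth measured by CellTiter-Glo luminescence after a minimum 48 h, 37 C compound exposure with 20 nM CPT in Tdp1-knockout DT40 cells stably expressing hTDP1, seeded 400/well; qHTS titration format.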
* marks the source's active call; other numbers are inactive results; ? = inconclusive; . = not tested or not shown; [ ] = remark or other dose. Unless noted, calls follow the shape of the dose curve; as a rule, active = well fitted curve in the direction sought with a large enough effect; inconclusive = small, poorly fitted or top-dose-only effect, or another doubt; inactive = no such curve, though single readings can be large; an effect the other way counts as inactive or inconclusive.

SMILES	DT40 TDP1 no CPT	TDP1 inh	uPA surface inh	miR-21 act	DT40 TDP1 CPT
COc1ccc(C=C2SC(=O)NC2=O)cc1OC	16µM*	.	-8%	.	?
Cn1nnnc1SCCNCc1ccccc1F	-6%	5%	.	-5%	-14%
Cc1ccc(/C=C/C(=O)OCC(=O)NC(C)C)o1	-8%	-2%	3%	-12%	-20%
CCOc1ccc(NS(=O)(=O)c2ccc(-c3coc(C)n3)cc2)cc1	?	2%	8%	-8%	?
O=C(CCn1cnc2onc(-c3ccc(F)cc3)c2c1=O)Nc1cccc(C(F)(F)F)c1	16µM*	-4%	.	?	16µM*
COc1cccc(Nc2nc(C(C)N)cs2)n1 (stereo unspecified)	?	.	.	.	13µM*
CNCCC=C1c2ccccc2C=Cc2ccccc21	13µM*	3%[21 µM]	?	.	16µM*
COc1ccc2[nH]c(=O)c(CN(C(=O)c3cccnc3)c3ccccc3)cc2c1	-26%	0%	5%	-5%	-20%
CCC1C(=O)Nc2nc(-c3ccccc3)c(-c3ccccc3)n2N=C1C (stereo unspecified)	23µM*	5%	8%	2%	21µM*
O=C(NCC(c1cccs1)S(=O)(=O)c1cccs1)c1ccccc1F (stereo unspecified)	?	-3%	.	-8%	-11%
Cc1cc(N2CCN(C)CC2)nc2ccc(NC(=S)NCCC(C)C)cc12	15µM*	.	-3%	-44%	23µM*
O=C(Cn1nnc(-c2cccc(C(F)(F)F)c2)n1)NNS(=O)(=O)c1cccc(C(F)(F)F)c1	?	1%	19%	-2%	?
NC(=O)c1nsc(C(=O)N(c2ccccc2)C(C(=O)NCC2CCCO2)c2cccs2)c1N (stereo unspecified)	15µM*	-3%	7%	0%	23µM*
OC(CCN1CCC2CCC(C2)C1)c1ccc(Br)cc1 (stereo unspecified)	?	.	-6%	.	-3%
CCOC(=O)c1c(C)[nH]c(C(=O)OCC(=O)NCc2ccc(F)cc2)c1C	?	-1%	5%	.	-19%
CCOC(=O)N1CCN(C(=O)CSc2cc(C)nc3c(-c4ccccc4OC)c(C)nn23)CC1	16µM*	8%	18%	-1%	23µM*
COc1cccc(N2CCN(C(=O)CCCCCn3c(=S)[nH]c4cc5c(cc4c3=O)OCO5)CC2)c1	?	1%	11%	-1%	21µM*
CCS(=O)(=O)N1CCC(c2nc(-c3ccc(C)cc3)no2)CC1	15µM*	1%	.	-20%	29µM*
CCCCOCCCNC(=O)C[C@@H]1C[C@@]2(C(=O)OCC)CCCC=C2N(Cc2ccco2)C1=O	?	.	.	.	-15%
COc1cccc(C(NC(=O)C2CCN(CCCOc3ccccc3)CC2)c2ccccn2)c1 (stereo unspecified)	-19%	.	.	.	?
Clc1ccc(-c2ccc(-c3nn4c(-c5ccco5)nnc4s3)o2)cc1	10µM*	.	.	.	?
Cc1onc(-c2ccccc2)c1C(=O)Nc1ccccc1NC(=O)c1c(-c2ccccc2)noc1C	18µM*	0%	0%	-3%	15µM*
c1ccc(-c2ccc3nnnn3n2)cc1	1%	-8%	4%	?	4%
CC(C)(C)OC(=O)C1C(=O)CC(C)(O)C(C(=O)OC(C)(C)C)C1c1ccco1 (stereo unspecified)	-20%	4%	6%	-1%	-2%
O=c1oc2cc(Oc3c([N+](=O)[O-])cc(C(F)(F)F)cc3[N+](=O)[O-])ccc2c2c1CCCC2	13µM*	3%	2%	-4%	8.2µM*
SMILES	DT40 TDP1 no CPT	TDP1 inh	uPA surface inh	miR-21 act	DT40 TDP1 CPT
Cc1ccc(-n2c(N)c(C(N)=O)sc2=S)c(C)c1	26µM*	-3%	-3%	-27%	?
O=C(N/N=C/c1cccnc1)c1cc(-c2ccccc2OCc2ccccc2)n[nH]1	23µM*	0%	-2%	19%	?
CCN1CCOC(=O)C1CC(=O)Nc1ccc(C(C)=O)cc1 (stereo unspecified)	10µM*	-2%	.	-44%	21µM*
O=C(NNC1=Nc2ccccc2SC1)c1ccc(F)cc1	23µM*	7%	-10%	13%	?
COCCNC(=O)C1CCC(CNS(=O)(=O)c2ccc3c(c2)CC(C)N3C(=O)C2CC2)CC1 (stereo unspecified)	-1%	3%	4%	-10%	-6%
Cc1c[n+](CC(=O)c2ccccc2)cs1	-17%	.	1%	-5%	-10%
CN1CCN(c2ccc(CNC[C@H]3O[C@@H](n4cnc5c(=O)[nH]c(N)nc54)[C@H](O)[C@@H]3O)c(S(C)(=O)=O)c2)CC1	-5%	.	.	.	6%
COc1cc2cc(-c3ccc(OC)c(OC)c3C)nc(N)c2cc1OC	5.8µM*	.	-17%	.	5.2µM*
O=C(Nc1cccc(F)c1)C1CCN(c2nc3ccccc3[nH]2)CC1	?	0%	.	-8%	23µM*
O=c1c(-c2cccs2)nc2cnc(N3CCOCC3)nc2n1-c1ccccc1	-16%	.	.	.	-9%
CCC(C)(C)C1CCC(=NNC(=S)Nc2ccccc2)CC1 (stereo unspecified)	15µM*	8%	0%	-38%	?
CC(=O)N1CCC2(CCN(Cc3ccncc3)CC2)CC1	-4%	.	.	.	17%
CC(=O)Nc1ccc(-c2ccnc3c2CC(C(=O)NCCC(F)(F)F)O3)cc1 (stereo unspecified)	15µM*	.	.	.	13µM*
Cc1ccc(CNS(=O)(=O)c2cc(C(=O)Nc3cccc(C(F)(F)F)c3)ccc2F)cc1	?	3%	.	?	?
COc1ccccc1N1CCN(C(=O)CCCCCn2c(=S)[nH]c3cc4c(cc3c2=O)OCO4)CC1	10µM*	.	.	.	?
CCOC(=O)C1CCCN(C(=O)c2ccc(S(=O)(=O)N3CCCC3)cc2)C1 (stereo unspecified)	-4%	-4%	-1%	.	-5%
CC1(C(=O)NCc2ccc(Cl)cc2)CCN1C(=O)Cc1ccc(Cl)cc1Cl (stereo unspecified)	?	.	.	.	18µM*
Clc1ccc(CON/C=N/c2ncnc3sccc23)cc1	12µM*	2%	-4%	7%	12µM*
COC(=O)CSc1cc(C)nc2ccc(OC)cc12	-11%	4%	3%	-1%	-4%
CCN1CCN(S(=O)(=O)c2ccc(Cl)c(C(=O)NCCOc3ccc(C)cc3)c2)CC1	-29%	1%	0%	.	?
Cc1cccc(N2CCN(C(=S)Nc3ccc4nc5n(c(=O)c4c3)CCCCC5)CC2)c1C	21µM*	2%	-14%	2%	?
O=C(Oc1cccc([N+](=O)[O-])c1)N1CCCCC1	-20%	3%	-9%	-3%	-4%
O=C(NCc1ccncc1)Nc1ccccc1Cl	2%	2%	-3%	-8%	-1%
